Records with an inconclusive call do not appear. The source made the active and inactive calls. Unless noted, calls come from the whole dose curve; as a rule, active = well fitted curve in the direction sought with a large enough effect; inconclusive = small, poorly fitted or top-dose-only effect, or another doubt; inactive = no such curve, though single readings can be large; an effect the other way counts as inactive or inconclusive.
What was measured:
[1] = target: Cytochrome P450 1A2 (Homo sapiens) (UniProt P05177); test: p450-cyp1a2 (AID 410; calls by dose curve;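 note: -100% = full effect of reference inhibitor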)
Cytochrome P450 1A2 (Homo sapiens), sequence (P05177 whole entry, looked up): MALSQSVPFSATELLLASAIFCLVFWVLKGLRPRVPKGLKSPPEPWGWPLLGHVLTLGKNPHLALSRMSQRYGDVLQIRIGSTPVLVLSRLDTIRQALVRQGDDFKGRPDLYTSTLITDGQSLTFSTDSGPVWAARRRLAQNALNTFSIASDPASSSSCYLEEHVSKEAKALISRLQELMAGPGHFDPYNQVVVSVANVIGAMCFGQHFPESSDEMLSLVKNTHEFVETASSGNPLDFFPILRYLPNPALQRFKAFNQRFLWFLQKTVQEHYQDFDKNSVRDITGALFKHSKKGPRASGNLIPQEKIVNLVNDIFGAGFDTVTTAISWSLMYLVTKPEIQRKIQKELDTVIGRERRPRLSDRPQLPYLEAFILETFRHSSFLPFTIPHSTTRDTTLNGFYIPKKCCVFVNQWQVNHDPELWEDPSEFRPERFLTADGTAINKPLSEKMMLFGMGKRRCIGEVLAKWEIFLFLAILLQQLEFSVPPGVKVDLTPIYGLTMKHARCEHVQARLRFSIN
In short: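 Human CYP1A2 (20nM) demethylated Luciferin-ME at its Km (100uM) in 100mM KPO4. After 10 min compound preincubation, NADPH regeneration ran the reaction 60 min at room temperature. Luciferin was read by luminescence, normalized to 57 uM furafylline.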

[2] = target: Glucocorticoid receptor (Homo sapiens) (UniProt P04150); test: GR-GFP Redistribution (AID 450;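 active = compounds whose dose series gives a full or clear partial fitted curve of increased nuclear translocation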; note: potency is the fitted concentration of half-maximal effect); conditions: U2OS GR-GFP nuclear translocation, laser cytometry, 2 h
Glucocorticoid receptor (Homo sapiens), sequence (P04150 whole entry, looked up, the tested form may be a part): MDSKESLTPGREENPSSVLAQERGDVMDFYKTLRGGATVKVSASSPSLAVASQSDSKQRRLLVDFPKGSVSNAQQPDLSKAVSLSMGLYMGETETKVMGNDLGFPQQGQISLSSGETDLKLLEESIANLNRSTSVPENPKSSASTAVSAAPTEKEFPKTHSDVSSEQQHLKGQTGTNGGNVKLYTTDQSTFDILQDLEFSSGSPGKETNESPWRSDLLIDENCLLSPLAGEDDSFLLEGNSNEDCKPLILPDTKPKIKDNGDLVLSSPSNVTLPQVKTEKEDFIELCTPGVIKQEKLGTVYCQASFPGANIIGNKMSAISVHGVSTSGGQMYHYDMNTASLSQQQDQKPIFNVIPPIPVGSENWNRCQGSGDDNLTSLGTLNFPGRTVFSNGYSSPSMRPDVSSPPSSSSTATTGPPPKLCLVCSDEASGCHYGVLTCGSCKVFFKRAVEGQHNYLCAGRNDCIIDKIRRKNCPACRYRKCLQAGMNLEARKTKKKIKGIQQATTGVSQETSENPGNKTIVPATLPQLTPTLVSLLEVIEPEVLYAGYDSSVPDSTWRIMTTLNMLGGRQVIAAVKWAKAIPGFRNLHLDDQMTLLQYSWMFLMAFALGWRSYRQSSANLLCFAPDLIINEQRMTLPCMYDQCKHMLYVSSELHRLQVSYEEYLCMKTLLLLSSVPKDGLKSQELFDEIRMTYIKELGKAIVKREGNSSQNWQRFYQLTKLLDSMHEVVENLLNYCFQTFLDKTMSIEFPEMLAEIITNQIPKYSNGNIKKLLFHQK

[3] = target: Glucocorticoid receptor (Homo sapiens) (UniProt P04150); test: GR-EFC Redistribution (AID 451; calls by dose curve; note: potency is the fitted concentration of half-maximal effect); conditions: CHO-K1 GR-EFC translocation, beta-gal luminescence, 2 h
In short: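 CHO-K1 cells stably expressing nuclear-localized β-gal enzyme acceptor and GR fused C-terminally to the enzyme donor fragment; ligand-driven nuclear translocation restores β-gal by complementation. Compounds titrated up to 46 uM final, 2 h at 37 °C; luminescence read.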

[4] = qHTS Assay for Lipid Storage Modulators (AID 1519; calls by dose curve; for activity change, negative = inhibition: % is set by controls: 0 for no effect and ±100 for the full control effect); conditions: Drosophila S3 cells, BODIPY lipid droplet/cell ratio, laser cytometry, cells loaded with oleic acid; for activity change, negative = inhibition: at 57.5 µM (top of the series)
In short: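 Cells seeded at 5,000 per well were treated with compounds over a concentration series and loaded with oleic acid (400 uM, as added). Lipid droplet fluorescence (488 nm excitation, 500-530 nm channel) was read by laser-scanning cytometry and normalized to 20 uM Triacsin C.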

[5] = target: ATP-dependent 6-phosphofructokinase (Trypanosoma brucei brucei) (UniProt O15648); test: qHTS Assay to Find Inhibitors of T. brucei phosphofructokinase: hit validation (AID 492961);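 note: luminescence reports ADP formed as PFK phosphorylates fructose-6-phosphate with ATP; % is set by controls: 0 for no effect and ±100 for the full control effect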
ATP-dependent 6-phosphofructokinase (Trypanosoma brucei brucei), sequence (O15648 whole entry, looked up): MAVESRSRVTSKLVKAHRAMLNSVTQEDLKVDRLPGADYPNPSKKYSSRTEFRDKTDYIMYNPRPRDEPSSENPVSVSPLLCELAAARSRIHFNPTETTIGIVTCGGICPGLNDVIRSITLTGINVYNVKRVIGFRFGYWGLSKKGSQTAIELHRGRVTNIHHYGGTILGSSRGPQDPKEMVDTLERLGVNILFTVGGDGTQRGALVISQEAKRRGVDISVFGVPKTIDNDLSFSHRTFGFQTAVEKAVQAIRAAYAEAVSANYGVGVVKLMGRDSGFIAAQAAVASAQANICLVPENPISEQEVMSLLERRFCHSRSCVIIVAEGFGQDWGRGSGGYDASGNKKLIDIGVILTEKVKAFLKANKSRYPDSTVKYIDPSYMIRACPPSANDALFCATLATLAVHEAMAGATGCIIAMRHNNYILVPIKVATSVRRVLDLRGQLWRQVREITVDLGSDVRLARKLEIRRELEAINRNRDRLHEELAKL
In short: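 PFK 1.25 nM, F6P 0.5 mM, ATP 0.1 mM, MgCl2 5 mM, 0.1 M TEA pH 8.0, Tween20 0.01%, BSA 0.1%; 45 min RT. ADP-Glo two-step detection, luminescence. qHTS titration; curve fitting with curve-class categorization.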

[6] = target: DNA dC->dU-editing enzyme APOBEC-3G (Homo sapiens) (UniProt Q9HC16); test: qHTS for inhibitors of Vif-A3G interactions: Validation (AID 588379); note: 0% is about no effect
DNA dC->dU-editing enzyme APOBEC-3G (Homo sapiens), sequence (Q9HC16 whole entry, looked up): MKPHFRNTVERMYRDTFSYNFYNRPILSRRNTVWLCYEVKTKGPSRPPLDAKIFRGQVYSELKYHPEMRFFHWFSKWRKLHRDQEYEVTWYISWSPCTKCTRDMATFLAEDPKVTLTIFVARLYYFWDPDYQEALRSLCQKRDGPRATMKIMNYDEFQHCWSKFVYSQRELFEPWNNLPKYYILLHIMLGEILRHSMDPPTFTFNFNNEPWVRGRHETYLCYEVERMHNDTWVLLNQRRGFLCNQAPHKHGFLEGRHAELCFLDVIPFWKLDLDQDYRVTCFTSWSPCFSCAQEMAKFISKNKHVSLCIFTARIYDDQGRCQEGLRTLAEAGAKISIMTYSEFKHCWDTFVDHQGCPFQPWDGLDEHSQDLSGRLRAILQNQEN
In short: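 HeLa cells stably expressing Vif and A3G-eYFP, 700 cells/well, incubated overnight at 37 deg C, then exposed to compound overnight at 37 deg C. Inhibition of Vif-mediated degradation read as increased yellow fluorescence (Ex 488/Em 500-530) by laser-scanning cytometry.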

[7] = target: Luciferin 4-monooxygenase (Photinus pyralis) (UniProt P08659); test: Biochemical firefly luciferase enzyme assay for NPC (AID 624030);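 note: purified P. pyralis luciferase at 10 nM with luciferin and ATP substrate; 0% = DMSO and -100% = full luciferase inhibition by PTC124 control; nearly all actives have a fitted effect of over 70% in size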
Luciferin 4-monooxygenase (Photinus pyralis), sequence (P08659 whole entry, looked up): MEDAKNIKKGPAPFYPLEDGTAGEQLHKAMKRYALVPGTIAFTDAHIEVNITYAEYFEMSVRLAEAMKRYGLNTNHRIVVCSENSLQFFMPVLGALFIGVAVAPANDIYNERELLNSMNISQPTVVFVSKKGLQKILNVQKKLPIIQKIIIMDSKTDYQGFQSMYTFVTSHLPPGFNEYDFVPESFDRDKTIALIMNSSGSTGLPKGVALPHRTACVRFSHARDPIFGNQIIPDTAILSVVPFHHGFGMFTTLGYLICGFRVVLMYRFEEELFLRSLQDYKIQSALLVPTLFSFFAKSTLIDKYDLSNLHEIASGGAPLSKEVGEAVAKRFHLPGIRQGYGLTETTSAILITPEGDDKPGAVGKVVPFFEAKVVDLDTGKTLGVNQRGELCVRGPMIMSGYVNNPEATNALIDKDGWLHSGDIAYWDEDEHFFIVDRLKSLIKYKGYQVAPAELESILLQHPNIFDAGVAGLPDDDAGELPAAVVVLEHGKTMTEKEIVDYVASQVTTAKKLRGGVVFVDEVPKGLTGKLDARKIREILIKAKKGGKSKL
In short: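 Counter-screen for direct inhibition of the luciferase enzyme by approved-drug library compounds, run at 10 nM enzyme in 50 mM Tris acetate (final). Luminescence was read within 5 min of enzyme-buffer addition and normalized to PTC124 versus DMSO (0%).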

[8] = qHTS profiling for inhibitors of Plasmodium falciparum proliferation (AID 504749);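 note: 0% = DMSO vehicle and full inhibition = artemisinin control; nearly all actives have a fitted effect of over 60% in size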; conditions: P. falciparum in erythrocytes, SYBR Green DNA, 72 h, at 28.7 µM (top of the series)
In short: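 P. falciparum-infected erythrocytes (0.3% parasitemia, 2.5% hematocrit final) were exposed to compounds for 72 h at 37 C in 5% CO2, then lysed with SYBR Green buffer overnight at room temperature; parasite DNA fluorescence was normalized to artemisinin and DMSO controls.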

[9] = target: Ubiquitin carboxyl-terminal hydrolase 1 (Homo sapiens) (UniProt O94782); test: Inhibitors of USP1/UAF1: Pilot qHTS (AID 504865);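 note: rhodamine fluorescence freed from ubiquitin-rhodamine substrate followed over time; top concentration of the series differs between compounds; % is set by controls: 0 for no effect and ±100 for the full control effect; nearly all actives have a fitted effect of over 35% in size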
Ubiquitin carboxyl-terminal hydrolase 1 (Homo sapiens), sequence (O94782 whole entry, looked up): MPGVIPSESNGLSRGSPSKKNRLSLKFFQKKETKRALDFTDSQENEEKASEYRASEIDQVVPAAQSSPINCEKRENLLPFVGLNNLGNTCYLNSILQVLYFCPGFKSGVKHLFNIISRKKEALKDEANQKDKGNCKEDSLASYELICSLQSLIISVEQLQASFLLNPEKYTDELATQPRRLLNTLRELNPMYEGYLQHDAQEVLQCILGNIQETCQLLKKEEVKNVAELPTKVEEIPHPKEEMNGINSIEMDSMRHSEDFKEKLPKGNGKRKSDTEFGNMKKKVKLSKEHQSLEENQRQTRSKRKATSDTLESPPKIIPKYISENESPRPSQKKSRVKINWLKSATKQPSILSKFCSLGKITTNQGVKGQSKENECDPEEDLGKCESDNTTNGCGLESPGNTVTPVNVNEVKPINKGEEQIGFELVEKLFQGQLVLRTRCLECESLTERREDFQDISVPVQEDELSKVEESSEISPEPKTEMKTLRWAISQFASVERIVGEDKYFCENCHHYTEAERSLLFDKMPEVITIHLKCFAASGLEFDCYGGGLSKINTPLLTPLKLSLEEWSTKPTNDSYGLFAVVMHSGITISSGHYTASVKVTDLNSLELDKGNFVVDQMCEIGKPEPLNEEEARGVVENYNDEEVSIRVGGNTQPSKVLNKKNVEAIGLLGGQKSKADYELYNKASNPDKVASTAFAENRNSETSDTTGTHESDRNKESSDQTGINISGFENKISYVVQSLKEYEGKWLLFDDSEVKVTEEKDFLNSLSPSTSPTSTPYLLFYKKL
In short: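 Deubiquitinase activity followed as kinetic rhodamine fluorescence release from 150 nM Ub-Rho. 1 nM USP1/UAF1 with compound, after 15 min room-temperature preincubation, in HEPES pH 7.8 buffer containing TCEP, EDTA, BSA and Tween-20.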

[10] = target: Cytochrome P450 3A4 (Homo sapiens) (UniProt P08684); test: qHTS Assay for Activators of Cytochrome P450 3A4 (AID 885); note: nearly all actives have a fitted effect of over 65% in size
Cytochrome P450 3A4 (Homo sapiens), sequence (P08684 whole entry, looked up): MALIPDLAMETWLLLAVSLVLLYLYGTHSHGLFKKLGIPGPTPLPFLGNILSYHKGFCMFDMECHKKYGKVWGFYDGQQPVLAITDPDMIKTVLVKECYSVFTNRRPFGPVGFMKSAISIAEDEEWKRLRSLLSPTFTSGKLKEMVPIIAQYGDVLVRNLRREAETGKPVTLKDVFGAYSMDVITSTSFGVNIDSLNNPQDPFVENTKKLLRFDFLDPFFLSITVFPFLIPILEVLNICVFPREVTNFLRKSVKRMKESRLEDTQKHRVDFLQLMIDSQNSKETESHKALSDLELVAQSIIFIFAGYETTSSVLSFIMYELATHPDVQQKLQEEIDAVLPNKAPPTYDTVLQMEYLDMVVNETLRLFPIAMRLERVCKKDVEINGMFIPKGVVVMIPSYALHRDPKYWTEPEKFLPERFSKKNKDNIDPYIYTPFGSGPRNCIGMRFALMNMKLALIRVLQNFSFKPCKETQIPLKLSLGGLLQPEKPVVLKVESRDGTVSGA
In short: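 Quantitative HTS format: compounds preincubated with 20nM human CYP3A4 and Luciferin-PPXE substrate at KM, reaction started by NADPH regeneration, stopped after 60 min, luciferase luminescence read 20 min later.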

[11] = Confirmation and Secondary Assay for Modulators of Hemoglobin Beta Chain Splicing at IVS2 705 locus (AID 930);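 note: HeLa cells stably expressing the EGFP-705 splicing reporter; GFP fluorescence per well restored by corrected splicing of the IVS2-705 intron in EGFP; % of control where 0% means no effect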
In short: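 Read-out: total peak GFP fluorescence per well (488 nm excitation, 500-520 nm emission) by laser-scanning cytometry. Cells: HeLa EGFP-705 splicing reporter, 2 days compound exposure in Optimem/2% FCS.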

[12] = target: Cytochrome P450 3A4 (Homo sapiens) (UniProt P08684); test: qHTS Assay for Inhibitors and Substrates of Cytochrome P450 3A4 (AID 884); note: % is set by controls: 0 for no effect and ±100 for the full control effect; nearly all actives have a fitted effect of over 50% in size
In short: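 20 nM human CYP3A4 with 25 uM Luciferin-PPXE (at KM) in 200 mM KPO4, preincubated 10 min with compound; NADPH regeneration started a 60 min RT reaction. Luciferin detected by luminescence, normalized to 57 uM ketoconazole as full inhibition.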

[13] = Confirmation and Secondary Assay for Modulators of Hemoglobin Beta Chain Splicing at IVS2 654 locus (AID 910); note: % of control where 0% means no effect
In short: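 HeLa cells stably carrying EGFP interrupted by mutant beta-globin IVS2-654 intron (CMV-driven) were treated with compound for 2 days at 37C; corrected splicing was scored as total peak GFP intensity per well (488 nm excitation, 500-520 nm emission).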

[14] = measured here: cell count channel max response
[15] = measured here: lipid channel max response

## COc1cc(N)c(Cl)cc1C(=O)N[C@@H]1CN2CCC1CC2
[1]
  Potency: inactive
[2]
  Potency: > 46 µM (inactive)
[3]
  Potency: > 46 µM (inactive)
[4]
  activity change, negative = inhibition: 7.47% (inactive)
[4]; [14]
  max response: 3.73%
[4]; [15]
  max response: 7.11%
[5]
  Potency: inactive
[6]
  outcome: inactive
[7]
  Potency: inactive
[8]; parasite line A
  activity, negative = inhibition: -0.396% (inactive)
[8]; parasite line B
  activity, negative = inhibition: 5.5% (inactive)

## CN1C2CC(OC(=O)C(CO)c3ccccc3)C[C@@H]1[C@H]1OC21 (stereo not given in full)
[4]
  activity change, negative = inhibition: 7.13% (inactive)
[4]; [14]
  max response: 12.9%
[4]; [15]
  max response: 25.6%
[9]
  Potency: inactive

## C[C@]12CCC3C(CC[C@H]4C[C@@H](O)CC[C@]34C)[C@@H]1CCC2=O (stereo not given in full)
[10]
  Potency: inactive
[4]
  activity change, negative = inhibition: 0.0615% (inactive)
[4]; [14]
  max response: -8.24%
[4]; [15]
  max response: -8.16%
[9]
  Potency: inactive
[6]
  outcome: inactive

## CNc1ccc(C(=O)CC(O)CCC(C)C2OC(=O)CC(O)CC(=O)CC(O)CC(O)CC(O)CC(O)CC3(O)CC(O)C(C(=O)OC)C(CC(O[C@@H]4OC(C)C(O)C(N)C4O)/C=C/C=C/C=C/C=C/C=C/C=C/C=C/C2C)O3)cc1 (stereo not given in full)
[11]
  Potency: inactive
[4]
  activity change, negative = inhibition: 9.29% (inactive)
[4]; [14]
  max response: 14.1%
[4]; [15]
  max response: 27.6%
[5]
  Potency: inactive
[7]
  Potency: inactive
[8]; parasite line A
  activity, negative = inhibition: 6.26% (inactive)
[8]; parasite line B
  activity, negative = inhibition: 3.77% (inactive)

## CC[C@@H]1CN2CC[C@@H]1C[C@H]2[C@H](O)c1ccnc2ccc(OC)cc12
[12]
  Potency: inactive
[4]
  activity change, negative = inhibition: -1.21% (inactive)
[4]; [14]
  max response: 1.88%
[4]; [15]
  max response: 1.41%
[9]
  Potency: inactive
[6]
  outcome: inactive

## CC(C)CC(CN)CC(=O)O (stereo not given)
[12]
  Potency: inactive
[13]
  Potency: inactive
[4]
  activity change, negative = inhibition: 8.71% (inactive)
[4]; [14]
  max response: 14.3%
[4]; [15]
  max response: 26.2%
[5]
  Potency: inactive
[9]
  Potency: inactive
[7]
  Potency: inactive

## CCN1C[C@@]2(COC(=O)c3ccccc3N3C(=O)CC(C)C3=O)CC[C@H](OC)[C@]34C5C[C@@H]6[C@@H](OC)C[C@@](O)(C5[C@H]6OC)[C@@](O)(C13)[C@@H](OC)C24 (stereo not given in full)
[10]
  Potency: inactive
[4]
  activity change, negative = inhibition: 4.09% (inactive)
[4]; [14]
  max response: 6.93%
[4]; [15]
  max response: 19.9%
[9]
  Potency: inactive
[6]
  outcome: inactive

## CC(C)(C)[C@]1(O)C[C@@H]2OC(=O)C[C@@]23C(=O)O[C@@H]2OC(=O)[C@H](O)[C@]213
[12]
  Potency: inactive
[4]
  activity change, negative = inhibition: 3.73% (inactive)
[4]; [14]
  max response: 5.67%
[4]; [15]
  max response: 8.55%
[9]
  Potency: inactive
[6]
  outcome: inactive

## O=C1CCCC2[C@@H]3CCCN4CCC[C@@H](CN12)C34 (stereo not given in full)
[12]
  Potency: inactive
[4]
  activity change, negative = inhibition: 4.15% (inactive)
[4]; [14]
  max response: 4.45%
[4]; [15]
  max response: 7.09%
[9]
  Potency: inactive
[6]
  outcome: inactive

## CC([C@H](O)c1ccccc1)N(C)C (stereo not given in full)
[13]
  Potency: inactive
[4]
  activity change, negative = inhibition: 4.16% (inactive)
[4]; [14]
  max response: 14.6%
[4]; [15]
  max response: 17.5%
[5]
  Potency: inactive
[9]
  Potency: inactive
[7]
  Potency: inactive
[8]; parasite line A
  activity, negative = inhibition: 3.7% (inactive)
[8]; parasite line B
  activity, negative = inhibition: -27.1% (inactive)

## O=C1CC2OCC=C3CN4CC[C@]56c7ccccc7N1[C@H]5[C@H]2C3C[C@H]46 (stereo not given in full)
[4]
  activity change, negative = inhibition: 9.09% (inactive)
[4]; [14]
  max response: 14.5%
[4]; [15]
  max response: 20.7%
[9]
  Potency: inactive
[6]
  outcome: inactive

Source: PubChem BioAssay (NCATS)
